The source of these data is PubChem BioAssay (EPA / NIEHS).

Each structure is given as a SMILES string. Activity calls are given as the source filed them. How the source made its calls: active means hit-call score of the fitted dose curve at least 0.9, where 1 is the maximum; inactive means score below 0.9.

This test is described as follows: ATG_GATA_CIS: Attagene CIS-FACTORIAL HepG2 Assay for human GATA Binding Protein (AID 2282944). Particulars: HepG2 GATA cis-element reporter, Attagene multiplex mRNA; actives raise or lower the signal. As to the method: ATG_CIS is a cell-based, multiplexed-readout assay that uses HepG2, a human liver cell line, with measurements taken at 24 hours after chemical dosing in a 24-well plate.ATG_GATA_CIS is one of 52 assay component(s) measured or calculated from the ATG_CIS assay. It is designed to make measurements of mRNA induction, a form of inducible reporter, as detected with fluorescence intensity signals by Reverse transcription polymerase chain reaction (RT-PCR) and Capillary electrophoresis technology.Data from the assay component ATG_GATA_CIS was analyzed into 1 assay endpoint. This assay endpoint, ATG_GATA_CIS, was analyzed with bidirectional fitting relative to DMSO as the negative control and baseline of activity. Using a type of inducible reporter, measures of mRNA for gain or loss-of-signal activity can be used to understand the reporter gene at the transcription factor-level as they relate to the gene GATA1. Furthermore, this assay endpoint can be referred to as a primary readout, because this assay has produced multiple assay endpoints where this one serves a reporter gene function. To generalize the intended target to other relatable targets, this assay endpoint is annotated to the dna binding intended target family, where the subfamily is GATA proteins.
Human liver HepG2 cells are transiently transfected with multiple reporter transcription units (MRTUs) in 6-well plates using FuGene 6 reagent (Roche; 3 ml FuGene/1 mg DNA). The MRTU constructs are regulated by a cis-regulating element (promoter). […] A major difference between the CIS and TRANS system is that in CIS activities of endogenous TFs are measured, whereas the TRANS assay evaluates changes in activities of exogenous, chimeric NR-Gal4 proteins. […] At the end of 24 hour incubation, total RNA was isolated using TriZol reagent (Invitrogen). The isolated RNA is then reverse-transcribed using oligo(dT) primer and Mo-MLV reverse transcriptase (Invitrogen) with DNAse I (Ambion) treatment for 30 min. The one-tenth of the produced cDNA was amplified by PCR using Taq DNA polymerase (Invitrogen) and two reporter sequence-specific primers. The PCR products were fluorescently labeled by primer extension with 6-arboxyfluorescein (6-FAM) 5'-labeled reporter sequence-specific primer (2 min at 95 C, 20 s at 68 C and 10 min at 72 C) and these products were digested with 5U of HpaI (New England Biolabs) for 2h at 37 C. The fragments were purified using Qiaquick PCR columns (Qiagen), analyzed on an ABI 3130xL genetic analyzer (Applied Biosystems) with peak positions identified by using a set of X-rhodamine (ROX)-labeled MapMarker1000 molecular weight standards (BioVentures). The raw capillary electrophoresis data was processed using Attagraph software (Attagene).
In the case of `O=C1CCC(=O)N1`, the result was inactive.

For the compound `Cc1cc(O)c(C)c(C)c1O`, the result was inactive.

For the compound `CC(=O)Oc1c(C)c(C)c2c(c1C)CC[C@@](C)(CCC[C@H](C)CCC[C@H](C)CCCC(C)C)O2`, the compound was called inactive.

As to `CN(C)CCC=C1c2ccccc2CCc2ccccc21`, the compound was classed as inactive.

`CC(C)N1C(=O)c2ccccc2C1=O`: the result was inactive.

Consider `CCCCN(CCO)CCO`, for which the result was inactive.

With `CCC(C)(C)C1CCC(=O)CC1`, the outcome was inactive.

Consider `CC(O)CN` (stereo not given), for which the call was inactive.

As to `CC1=CC(C)C(C=O)C(C)C1` (stereo not given) (tested in a mixture with another compound), the compound was classed as inactive.

Regarding `Cc1cc(O)c2c(c1)C(=O)c1cc(O)cc(O)c1C2=O`, the compound was called inactive.

For `CC(C)C(=O)OCC=Cc1ccccc1`, the result was inactive.

Regarding `CCC(=O)OCC=Cc1ccccc1`, the result was inactive.

Consider `CCCCCCCOC(C)=O`, for which the compound was classed as inactive.

Turning to `CCOc1ccc(NC(C)=O)cc1`, the outcome was inactive.

Regarding `CC(=O)CC(C)(C)C1CCCCC1`, the result was inactive.

On to `CCOC(=O)CC1(C)OCC(C)O1` (stereo not given), for which the call was inactive.

Consider `CC(=O)c1cccnc1`, for which the compound was called inactive.

For `CCCCCCCCCCO[C@@H]1O[C@H](CO)[C@@H](O)[C@H](O)[C@H]1O`, the outcome was inactive.

For `CC1(C)CC(=O)CC(C)(C)N1`, the compound was called inactive.

As for `CCO[Si](CC)(OCC)OCC`, the result was inactive.

As to `CCOC(=O)COC(=O)c1ccccc1C(=O)OCC`, the result was inactive.

In the case of `CC(=O)N(C)C`, the compound was called inactive.

With `ClCCOCCOCCCl`, the result was inactive.

`O=Cc1ccccc1O`: the result was inactive.

On to `CCCO`, for which the compound was classed as inactive.

For the compound `CC(C)(C)c1cccc(O)c1`, the result was inactive.

For the compound `Nc1ccc(N)c([N+](=O)[O-])c1`, the result was inactive.

On to `COc1ccc(N)c(C)c1`, for which the outcome was inactive.

With `CC(=O)c1ccc(O)cc1`, the compound was classed as inactive.

As for `CCCCCC1C(=O)CCC1CC(=O)OC` (stereo not given), the result was inactive.

For `CN1CCc2cccc3c2[C@H]1Cc1ccc(O)c(O)c1-3`, the outcome was inactive.

For `CC(=O)OC/C=C(C)/C=C/C=C(C)/C=C/C1=C(C)CCCC1(C)C`, the outcome was inactive.

In the case of `CCC(C)(C)C1CCC(OC)CC1` (stereo not given), the compound was classed as inactive.

In the case of `C=CCOC(=O)/C=C\C(=O)OCC=C`, the compound was classed as inactive.

For `CC(=O)Nc1cc(S(=O)(=O)O)cc2cc(S(=O)(=O)O)c(N=Nc3ccccc3)c(O)c12`, the compound was classed as inactive.

For `C1=COCCC1`, the call was inactive.

`NC(N)=S`: the compound was classed as inactive.

For the compound `CCCCOCC(C)OCC(C)O` (stereo not given), the outcome was inactive.

Turning to `CC(C)N(c1ccccc1)C(C)C`, the outcome was inactive.

Consider `O=c1cc[nH]cc1`, for which the outcome was inactive.
